Our source for the AC50 and outcome values is PubChem BioAssay (EPA / NIEHS).

Records with an inconclusive call do not appear. Calls of active or inactive are those of the source. How the source made its calls: active means hit-call score of the fitted dose curve at least 0.9, where 1 is the maximum; inconclusive means response in the unintended direction; inactive means score below 0.9.

For the test, the target named is human Matrix Metalloproteinase-9 (MMP9), MMP9 (gene 4318) (UniProt P14780). The experiment in a line: NVS_ENZ_hMMP9: NovaScreen (NVS) Enzymatic Assay for human Matrix Metalloproteinase-9 (MMP9) (AID 2283190).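 Further: active means inhibition seen as loss of fluorescence signal versus DMSO.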 Here is the method: NVS_ENZ_hMMP9 is a biochemical, single-readout assay that uses extracted gene-proteins in a cell-free assay. Measurements were taken 1 hour after chemical dosing in a 96-well plate.NVS_ENZ_hMMP9 is one of one assay component(s) measured or calculated from the NVS_ENZ_hMMP9 assay. It is designed to make measurements of enzyme activity, a form of enzyme reporter, as detected with fluorescence intensity signals by Fluorescence technology.Data from the assay component NVS_ENZ_hMMP9 was analyzed into 1 assay endpoint. This assay endpoint, NVS_ENZ_hMMP9, was analyzed in the positive analysis fitting direction relative to DMSO as the negative control and baseline of activity. Using a type of enzyme reporter, loss-of-signal activity can be used to understand changes in the enzymatic activity as they relate to the gene MMP9. Furthermore, this assay endpoint can be referred to as a primary readout, because this assay has produced multiple assay endpoints where this one serves a enzymatic activity function. To generalize the intended target to other relatable targets, this assay endpoint is annotated to the protease intended target family, where the subfamily is matrix metalloproteinase.
Chain of human Matrix Metalloproteinase-9 (MMP9), MMP9 (gene 4318) (P14780 whole entry, looked up): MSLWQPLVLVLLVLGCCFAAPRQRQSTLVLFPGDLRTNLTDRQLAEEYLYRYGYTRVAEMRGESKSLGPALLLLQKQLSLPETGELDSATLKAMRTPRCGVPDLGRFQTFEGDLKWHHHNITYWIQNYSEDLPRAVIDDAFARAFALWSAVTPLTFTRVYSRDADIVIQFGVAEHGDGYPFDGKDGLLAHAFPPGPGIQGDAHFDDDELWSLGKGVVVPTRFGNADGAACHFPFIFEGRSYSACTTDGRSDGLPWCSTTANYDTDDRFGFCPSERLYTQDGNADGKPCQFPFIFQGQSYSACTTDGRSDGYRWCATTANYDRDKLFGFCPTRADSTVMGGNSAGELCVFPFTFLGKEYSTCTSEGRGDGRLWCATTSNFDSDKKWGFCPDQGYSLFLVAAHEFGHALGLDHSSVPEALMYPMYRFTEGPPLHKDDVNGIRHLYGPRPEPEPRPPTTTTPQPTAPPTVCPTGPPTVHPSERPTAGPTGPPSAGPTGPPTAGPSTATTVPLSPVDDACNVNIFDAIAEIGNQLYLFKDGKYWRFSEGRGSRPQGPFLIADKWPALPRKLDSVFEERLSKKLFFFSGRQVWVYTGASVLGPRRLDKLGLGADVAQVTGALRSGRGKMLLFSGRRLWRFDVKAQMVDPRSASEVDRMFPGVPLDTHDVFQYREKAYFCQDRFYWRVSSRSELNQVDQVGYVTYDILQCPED
Binding assays used specific radioligands (tritiated, iodinated) with non-radioactive competitive displacement ligands in agonist or antagonist protocols (as indicated) and various reference compounds and inhibitors to titrate specific binding to receptors and transporters. Most enzyme assays (CYPs, kinases, phosphatases, proteases, HDACs) used recombinant protein and specific substrates (fluorescence mostly, some colorimetric and radioactive) and inhibitors, followed by a biochemical separation of substrate and product. All assays for the biochemical HTS were initially run in duplicate at a single concentration (10 uM for CYP450 assays and 25 uM for all others). […] Each assay was run with positive and negative controls, and concurrent controls on every plate. The follow-up (secondary) screen tested active chemical-pairs in concentration series, as well as a few additional assays not tested in the primary screen, some selected negative inactives, and several cases re-run in the concentration series for confirmatory purposes.
With `Cc1c(O)cccc1O`, the concentration at half-maximal activity (AC50) (commonly the midpoint of the concentration-response curve, whichever way the signal moves) was 25.5 µM (active).

Regarding `C=CCCCCCCCCC=O`, the AC50 was 5.07 µM (active).

As to `CCc1occc(=O)c1O`, the AC50 was 6.98 µM (active).

For the molecule `CC(C)C(=O)OCCOc1ccccc1`, the concentration at half-maximal activity (AC50) is 7.19 µM (active).

For `CCCCOC(=O)CCC(C)=O`, the AC50 was 6.97 µM (active).

For the molecule `OCCCc1ccccc1`, the result was inactive.

On to `CCOC(=O)C1=NOC(c2ccccc2)(c2ccccc2)C1`, for which the half-maximal activity concentration (AC50) is 2.32 µM (active).

With `CC(C)(CO)COC(=O)C(C)(C)CO`, the AC50 is 9.37 µM (active).

On to `CCCCCCCO`, for which the concentration at half-maximal activity (AC50) was 0.197 µM (active).

Consider `Cc1ccc(S(=O)(=O)N=C=O)cc1`, for which the half-maximal activity concentration (AC50) is 7.22 µM (active).

`CC(C)c1cccc(C(C)C)c1N`: the AC50 was 6.9 µM (active).

As for `CCCCC(C=O)CC` (stereo not drawn), the AC50 was 5.82 µM (active).

Consider `CC(C)CCCCCOC(=O)CS`, for which the concentration at half-maximal activity (AC50) was 5.63 µM (active).

As to `COc1ccc(C(=O)/C(Br)=C\C(=O)O)cc1`, the AC50 was 4.96 µM (active).

As to `CCC(C)(O)CCCC(C)C` (stereo not drawn), the AC50 is 0.972 µM (active).

For the molecule `C=C(C)OC(C)=O`, the AC50 was 9.44 µM (active).

As to `CCCSSCCC`, the AC50 is 6.62 µM (active).

`CCCCOCCOCCOC(C)=O`: the AC50 is 1.23 µM (active).

Turning to `CCCCCCOC(=O)CCCCC(=O)OCCCCCC`, the half-maximal activity concentration (AC50) was 7.16 µM (active).

As to `CCCCCCCC(=O)OCC(COC(=O)CCCCCCC)OC(=O)CCCCCCC`, the half-maximal activity concentration (AC50) is 4.96 µM (active).

For `CC=C(C)C=CC=C(C)C`, the half-maximal activity concentration (AC50) was 4.96 µM (active).

On to `O=C(Oc1ccccc1)c1ccccc1C(=O)Oc1ccccc1`, for which the half-maximal activity concentration (AC50) is 9.17 µM (active).

`CO[Si](CCCS)(OC)OC`: the AC50 was 12.4 µM (active).
